Screening results (PubChem)
DRD3 antagonist: antagonists of human D3 dopamine receptor | max response, negative = inhibition, % | AID 652054 | actives 2.5% (n = 360,000) | D3R cells, DiscoveRx beta-arrestin luminescence, antagonist mode; active compounds read low | P35462; in the data active means max response below about -50%; inconclusive means no clear call, values can overlap the other calls; further: on the % scale 0 is the no-effect control and ±100 the full control effect
Target sequence (P35462 whole entry, looked up): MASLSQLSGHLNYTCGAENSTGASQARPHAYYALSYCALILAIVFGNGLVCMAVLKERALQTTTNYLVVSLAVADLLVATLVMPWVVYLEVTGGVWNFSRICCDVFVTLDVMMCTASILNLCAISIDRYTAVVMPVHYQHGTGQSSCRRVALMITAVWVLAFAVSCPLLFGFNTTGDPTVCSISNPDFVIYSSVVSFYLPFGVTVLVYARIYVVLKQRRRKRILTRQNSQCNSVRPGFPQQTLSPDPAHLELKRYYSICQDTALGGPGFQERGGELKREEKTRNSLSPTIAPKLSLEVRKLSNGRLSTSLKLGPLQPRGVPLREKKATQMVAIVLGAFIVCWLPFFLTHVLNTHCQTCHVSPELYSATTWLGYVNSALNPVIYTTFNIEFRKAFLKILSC
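Cells plated overnight at 1500 cells/well, then exposed to library compounds with dopamine controls for 90 minutes at 37 degrees C. DiscoveRx reagent added for 30–60 minutes at room temperature; luminescence read, quantitative HTS format.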
SW480 rerep: inducers of DNA re-replication in SW480 colon cancer cells; SW480 DNA re-replication, Hoechst DNA content imaging, 48 h; Potency, µM (titrated, usually from 46.1 µM), for the others: top-dose re-replication activation, most hits filed as activators; actives 1.8% (n = 340,000); further: potency means the concentration at half of the fitted maximal effect; % of control where 0% means no effect; nearly all actives have a fitted effect of over 55% in size
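Treated cells incubate 48 hr (37 C, 5% CO2), are stained 40 min with Hoechst, and nuclear fluorescence is enumerated; a rise in nuclei with high DNA signal marks re-replication.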
D3 ag: D3 dopamine receptor (human) agonism. P35462. D3R DiscoveRx beta-arrestin cells, luminescence, 90 min. max activation, %. actives 0.58% (n = 410,000). AID 652048; in the data active means max activation above about 30%; further: 0% is about no effect
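Agonist mode: compounds and dopamine controls were applied to plated cells for 90 min at 37 degrees C after an overnight attachment at 1500 cells/well. Luminescent read-out followed 30 - 60 minutes at room temperature with DiscoveRx detection reagent.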
KB-V1 MDR tox: kills drug-selected multidrug resistant KB-V1 cells; KB-V1 MDR cells viability, CellTiter-Glo, 72 h; Potency, µM (doses to about 46.1 µM), hits mostly cytotoxic; actives 3.4% (n = 400,000); further: potency means the concentration at half of the fitted maximal effect; on the % scale 0 is the no-effect control and ±100 the full control effect; nearly all actives have a fitted effect of over 60% in size
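Cytotoxicity toward P-gp-expressing KB-V1 cells was determined as loss of CellTiter-Glo luminescence after 72 h at 37 degrees C. Compounds were tested in quantitative HTS format across a concentration range, with curves fitted to normalized data.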
MCF10A rerep: DNA re-replication induction in MCF 10a cells. MCF 10A DNA re-replication, Hoechst nuclear intensity, 48 h. Potency, µM (highest dose often 46.1 µM), without a hit: at the top dose activity, positive = re-replication, usual class: activators. actives 2.9% (n = 350,000); further: potency means the concentration at half of the fitted maximal effect; % of control where 0% means no effect; nearly all actives have a fitted effect of over 50% in size
KB-3-1 cytotox: kills parental KB-3-1 adenocarcinoma cells; KB-3-1 viability, CellTiter-Glo ATP luminescence, 72 h; Potency, µM (titrated, usually from 46.1 µM), most hits filed as cytotoxic; actives 1.4% (n = 400,000); AID 1347075; further: potency means the concentration at half of the fitted maximal effect; on the % scale 0 is the no-effect control and ±100 the full control effect; nearly all actives have a fitted effect of over 60% in size
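Cytotoxicity measured as CellTiter-Glo luminescence after 72 h at 37 C. Compound titrations were pinned onto drug-naive KB-3-1 parental adenocarcinoma cells grown in DMEM with 10% FBS, and normalized data fitted to concentration-response curves.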
An asterisk follows results filed as active; i = inactive; u = inconclusive; x = no result shown; ! = not confirmed by another sample; [ ] = remark or other dose. Only some compounds are listed: those with a hit (about 8.9% of all), similar ones and a draw of the others. Unless noted, the call rests on the fitted dose curve; in most records, active means well fitted curve in the direction sought with a large enough effect; inconclusive means small, poorly fitted or top-dose-only effect, or another doubt; inactive means no such curve, though single readings can be large; an effect the other way counts as inactive or inconclusive.

SMILES | DRD3 antagonist | SW480 rerep | D3 ag | KB-V1 MDR tox | MCF10A rerep | KB-3-1 cytotox
COC(=O)CCC(C)C1CCC2C3CCC4CC(O)CCC4(C)C3CC(O)C12C (stereo unspecified) | 30 | 1% | -25 | i | 21µM* | i
O=C(O)c1ccc(N/N=C/c2ccc(-c3ccccc3)cc2)cc1 | -15 | 21µM* | 0 | i | 1.3µM* | u
COc1cc(C(=O)NCC(c2ccco2)N(C)C)cc(OC)c1OC (stereo unspecified) | 3 | -3% | -8 | u | 1% | i
Cc1nc2sc3c(NCc4ccco4)ncnc3c2c2c1COC(C)(C)C2 | 5 | u | 10 | 18µM* | u | u
Cc1ccc2oc(-c3ccc(C)c(NC(=O)/C=C/c4ccc(Cl)cc4)c3)nc2c1 | x | x | 5 | i | x | i
O=C(CSc1nnc(-c2c[nH]c3ccccc23)o1)N(Cc1ccccc1)c1ccc(F)cc1 | -12 | -8% | -4 | 12µM* | 12% | i
CCC(C(=O)NCc1ccco1)N(C(=O)CNS(=O)(=O)c1ccccc1)c1ccc(OC)cc1 (stereo unspecified) | -10 | 3% | 4 | 23µM* | u | i
CC(C)CC1C(C#N)=C(N)OC2=C1C(=O)CC(c1ccccc1)C2 (stereo unspecified) | -63* | -49%[1.84 µM] | -16 | i | 21% | i
Cc1ccc(NC(=O)c2ncoc2-c2ccco2)cc1Cl | x | x | -5 | u | x | i
COc1ccc(C(=O)c2ccc(Br)cc2)c(OC)c1OC | -3 | u | 4 | i | 7% | i
O=C(Nc1ccc(OC(F)(F)F)cc1)NC1COc2ccccc2C1 (stereo unspecified) | x | x | -13 | i | x | i
Cc1cccc(NC(=O)[C@H](Cc2c[nH]c3ccccc23)NC(=O)[C@@H]2Cc3ccccc3CN2)c1 | -7 | 21µM* | 0 | i | 16µM* | 5.8µM*
O=C(Nc1ccc(OC(F)F)cc1)Nc1cccc(C(F)(F)F)c1 | -5 | u | 10 | 13µM* | u | 8.2µM*
O=C(C[n+]1cccc(CNC(=O)c2ccc(OC(F)F)cc2)c1)Nc1ccc(F)cc1 | -28 | x | -12 | i | 3% | i
CO/N=C/c1ccc(N2CCN(C(=O)c3ccc(F)cc3)CC2)c([N+](=O)[O-])c1 | 27 | -3% | 1 | 16µM* | 18% | i
COc1cccc(/C=N/n2c(COc3ccccc3)n[nH]c2=S)c1OC | -6 | -10% | 0 | i | -12% | i
COC(=O)c1nc2n(n1)C(c1cccc(Cl)c1)C(C(=O)Nc1ccccc1OC)=C(C)N2 (stereo unspecified) | x | x | 3 | i | x | i
CN(Cc1ccccc1)c1nc2c(c(=O)[nH]c(=O)n2C)n1Cc1ccccc1 | 23 | -12% | -2 | 9.2µM* | u | i
COc1cc(OC)c(/C=N/n2c(C)nnc2C)c(OC)c1 | -11 | -120% | 3 | i | 26µM* | i
Cc1cc[n+](C(C)C(=O)c2ccc(Cl)cc2)cc1 (stereo unspecified) | u | 7% | -13 | u | 15% | i
COc1cccc(CNc2nc3cc(-c4ccc(F)cc4)sc3c(=O)n2C)c1OC | 80 | x | 4 | i | x | i
CN(C)c1oc(-c2ccccc2Cl)nc1P(=O)(c1ccccc1)c1ccccc1 | -12 | u | -3 | 7.3µM* | 18µM* | u
O=C(CCN1C(=O)COc2ccccc21)NCCN1CCc2ccccc2C1 | -62* | 0% | -33 | i | -3% | i
COc1ccc(NC(=O)CN(C)C(=O)C2=COCCO2)cc1 | -59* | 1% | 1 | i | 0% | i
Nc1nn(-c2ccccc2)nc1C(=O)OCc1ccccc1 | -65* | -50% | -14 | i | -10% | i
SMILES | DRD3 antagonist | SW480 rerep | D3 ag | KB-V1 MDR tox | MCF10A rerep | KB-3-1 cytotox
CCOc1ccc(CN2CCN(C(=O)c3ccco3)CC2)cc1 | 0 | -9% | 25 | u | 0% | i
CCN(CC)S(=O)(=O)c1cccc(C(=O)NCC2CCCO2)c1 (stereo unspecified) | 17 | u | 7 | i | 23µM* | i
Cc1cc(N)c(C)c([N+](=O)[O-])c1C | -14 | 5% | 0 | i | -1% | i
CCN1CCN(CC(=O)Nc2cc(S(=O)(=O)N(CC)c3ccccc3)ccc2Cl)CC1 | -27 | u | -12 | i | 21µM* | i
COc1cc(C(=O)OCCCN2CCCN(CCCOC(=O)c3cc(OC)c(OC)c(OC)c3)CC2)cc(OC)c1OC | -92* | u | -86 | u | u | i
CCN(CC)C(=O)Nc1ccc(OCC(O)CNC(C)(C)C)c(C(C)=O)c1 (stereo unspecified) | x | x | 2 | x | x | x
COc1nc(C)ccc1-c1noc(-c2ccccn2)n1 | -17 | -9% | -10 | 12µM* | -4% | i
CCOC(=O)c1c(C)[nH]c(C(=O)N/N=C\c2ccccc2O)c1C | 3 | 5.2µM* | -14 | 2.1µM* | u | u
Cc1ccc(C(c2nnnn2CCc2ccccc2)N2CCSCC2)cc1 (stereo unspecified) | -17 | 2% | -10 | u | 2% | i
O=S(=O)(Nc1ccccc1F)c1ccc(Cl)nc1 | 8 | 3% | 2 | i | 1% | i
O=C(NC(=S)Nc1ccc(Cl)c(C(=O)O)c1)c1cccc(COc2ccccc2)c1 | -6 | 4% | 6 | i | 18% | i
CN(Cc1ccccc1)C(=O)c1ccc(CSc2nc3cccnc3n2Cc2ccccc2)cc1 | x | x | 3 | i | x | i
CCc1cc(C(=O)OC)c(NC(=O)c2ccoc2C)s1 | 21 | -8% | 0 | i | -20% | i
Cc1ccn2c(NCc3ccccc3)c(-c3cccc(SC4CCCCC4)c3)nc2c1 | 103 | -10% | 41*! | 21µM*! | 21µM* | u
Cc1ccc(C)c(N2CCN(CC3CC=CCC3)CC2)c1 (stereo unspecified) | -73* | 1% | -29 | i | 0% | i
COc1cccc(N2CC(C(=O)Nc3nnc(SCC(=O)c4ccccc4)s3)CC2=O)c1 (stereo unspecified) | 0 | 0% | -2 | u | u | i
COc1ccc(Cc2nc3ccccc3n2Cc2ccccc2F)cc1 | x | x | 2 | i | x | i
Cc1cc(=O)[nH]c(NN=Cc2cc(Br)ccc2O)n1 | -10 | u | 7 | 0.58µM* | u | u
CSc1nc(Cl)c(C#N)c(-c2ccc(C)cc2)n1 | -20 | -7% | 4 | i | 3% | i
CN(C)CCCN1c2ccccc2Sc2ccc3ccccc3c21 | -24 | u | -20 | 18µM* | u | u
COc1ccc(NS(=O)(=O)c2cc(N/C(=N\S(=O)(=O)c3ccccc3)c3ccc(F)cc3)ccc2Cl)cc1 | -3 | u | -4 | 21µM* | 13µM* | 21µM*
COc1ccc(-c2csc(N3CCN(c4cc(C)nc5ccccc45)CC3)n2)cc1OC | 76 | u | 32* | 16µM* | 24% | i
